IL-1B inflam inh: inflammasome signaling inhibition, IL-1 beta readout | THP-1 LPS/ATP IL-1B secretion, AlphaLISA, 16 h; stronger effect = lower value | activity change, % at 57.5 µM | hit rate 4.7% among 360,000; in the data active means activity change below about -50%; inconclusive means mostly about -30% to -49%
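Secreted IL-1B measured by AlphaLISA bead assay after 16 h compound exposure of THP-1 cells; compounds (final up to 57.5 uM) added 1 h before LPS (250 ng/mL) and ATP (1.25 mM) stimulation; lower signal means less secretion.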
TGFb SMAD3 inh: TGF-b pathway inhibition; HepG2 CAGA-GFP TGF-b/SMAD3 reporter, GFP fluorescence, 18 h; TGF-beta stimulated, 500 pg/mL final; Potency, µM (top dose mostly 46.1 µM), hits mostly inhibitors; hit rate 1.2% among 410,000; AID 588855; further: nearly all actives have a fitted effect of over 65% in size
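First, reporter cells (HEPG2 CAGA-GFP) rested 2 h at 37 degrees C. Next, compounds were pinned in and TGF-beta added to 500 pg/mL final. After 18 h, GFP was imaged per cell and summed per well.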
HepG2 viability: counter-screen for TGF-b inhibitors: cytotoxicity in HepG2 cells; HepG2 CAGA-GFP viability, ATP luminescence, 18 h; Potency, µM (series often up to 46.1 µM), hits mostly cytotoxic; hit rate 0.76% among 410,000; AID 588856
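CellTiter-Glo luminescence gave cytotoxicity after 18 hours at 37 degrees C. The cells were HepG2 CAGA-GFP in 1% FBS DMEM, stimulated with 500 pg/mL TGF-beta after compound addition. %Activity was normalised to no-cell wells (complete cell-killing) and DMSO (no toxicity), and curves were fitted and classified.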
DT40 TDP1 CPT: growth inhibition of DT40 Tdp1-/-;hTDP1 cells with camptothecin (screen for TDP1 inhibitors). Potency, µM (top dose mostly 46.2 µM), actives largely listed as inhibitors. chicken DT40 Tdp1-/-;hTDP1 cells + 20 nM CPT, ATP luminescence, 48 h. hit rate 12% among 420,000. AID 686979; further: nearly all actives have a fitted effect of over 55% in size
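Chicken DT40 Tdp1-/- cells stably complemented with human TDP1 were seeded at 400 cells/well in medium containing 20 nM camptothecin, exposed to pin-transferred compounds, and grown at 37 °C for at least 48 hr. Viability was read as ATP luminescence.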
DT40 TDP1 no CPT: qHTS for Inhibitors of human tyrosyl-DNA phosphodiesterase 1 (TDP1): qHTS in cells in absence of CPT | Potency, µM (titrated, usually from 46.2 µM), actives largely listed as inhibitors | AID 686978, 2013 | hit rate 15% among 420,000 | DT40 Tdp1-/- hTDP1 cells, no CPT, ATP luminescence, 48 h; further: nearly all actives have a fitted effect of over 55% in size
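Compound effects on proliferation are scored in DT40 Tdp1-/-;hTDP1 cells in the absence of CPT. ATP levels (CellTiter-Glo luminescence) are recorded after a ≥48 hr, 37 °C incubation.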
S-ASM inh: human S-ASM enzyme inhibition | P17405 | placental ASM, HMU-PC fluorogenic substrate, 60 min | hit rate 0.006% among 340,000 | Potency, µM (doses to about 57.5 µM), most hits filed as inhibitors
Target sequence (P17405 47-631 limits assumed): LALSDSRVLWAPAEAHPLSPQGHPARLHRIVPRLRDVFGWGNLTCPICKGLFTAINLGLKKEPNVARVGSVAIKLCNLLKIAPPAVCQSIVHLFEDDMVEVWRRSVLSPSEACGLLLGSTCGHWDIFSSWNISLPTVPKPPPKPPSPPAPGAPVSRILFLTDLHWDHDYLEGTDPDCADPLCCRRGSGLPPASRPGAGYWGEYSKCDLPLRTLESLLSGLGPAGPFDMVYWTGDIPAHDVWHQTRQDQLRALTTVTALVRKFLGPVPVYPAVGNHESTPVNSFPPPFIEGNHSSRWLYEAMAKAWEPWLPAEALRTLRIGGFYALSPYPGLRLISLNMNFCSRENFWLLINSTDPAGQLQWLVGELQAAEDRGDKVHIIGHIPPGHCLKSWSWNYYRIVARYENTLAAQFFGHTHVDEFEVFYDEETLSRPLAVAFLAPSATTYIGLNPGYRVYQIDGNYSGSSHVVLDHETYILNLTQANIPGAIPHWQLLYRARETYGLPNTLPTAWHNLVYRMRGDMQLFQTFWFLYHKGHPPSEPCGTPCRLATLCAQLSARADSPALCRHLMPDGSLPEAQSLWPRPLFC
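Fluorescence read-out (Ex 386 nm, Em 447 nm) after stopping the reaction at pH 10. Enzyme: ASM from human placenta; substrate HMU-PC0, 9 uM final; 60 min, 37 °C. Compound preincubation 10 min, ambient temperature.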
Of the large screens only hits and unclear results are named; the others gave an inactive call. A selection: hits, their analogues and other compounds. The true share with any hit is near 19%. Unless noted, the call rests on the fitted dose curve; in most records, active means well fitted curve in the direction sought with a large enough effect; inconclusive means small, poorly fitted or top-dose-only effect, or another doubt; inactive means no such curve, though single readings can be large; an effect the other way counts as inactive or inconclusive.

COc1ccc2c(c1)C(c1ccccc1)NC(=O)C2 (stereo not drawn)	HepG2 viability 11µM
COc1cccc2[nH]c(C(=O)NCC3CCCO3)cc12 (stereo not drawn)	none
Cn1c(-c2cccc([N+](=O)[O-])c2)[n+](C)c2ccccc21	DT40 TDP1 CPT 7.3µM, DT40 TDP1 no CPT 3.3µM
CN1CCN(C(c2ccc(Cl)cc2)c2cc(Cl)c3cccnc3c2O)CC1 (stereo not drawn)	IL-1B inflam inh -64.2, TGFb SMAD3 inh inconclusive, HepG2 viability 25.1µM, DT40 TDP1 CPT inconclusive, DT40 TDP1 no CPT 16.4µM
COc1ccc(-c2ccc(CN3C(CC(C)C)C(=O)N(Cc4cn(CCC5OCCCO5)nn4)CCS3(=O)=O)cc2)cc1OC (stereo not drawn)	DT40 TDP1 CPT 13µM, DT40 TDP1 no CPT inconclusive (no result: S-ASM inh)
CCOc1ccc(C(=O)OCC(=O)NCC2CCCO2)cc1 (stereo not drawn)	none
O=C(c1ccc(S(=O)(=O)Cc2ccccc2F)c([N+](=O)[O-])c1)N1CCCCCC1	IL-1B inflam inh -79, TGFb SMAD3 inh inconclusive, DT40 TDP1 CPT inconclusive, DT40 TDP1 no CPT 23µM
Cc1cc(S(=O)(=O)N2CCCCC2)ccc1OCC(=O)Nc1ccccc1	DT40 TDP1 CPT inconclusive, DT40 TDP1 no CPT inconclusive
COc1cc(/C=N\NS(=O)(=O)c2ccccc2)cc(OC)c1OC	none
CC(=O)NC(c1ccc(Cl)cc1)c1ccc2cccnc2c1O (stereo not drawn)	TGFb SMAD3 inh inconclusive, DT40 TDP1 CPT 4.1µM, DT40 TDP1 no CPT 2.6µM
CCOC(=O)c1nc(C)nc(Sc2n[nH]c(-c3ccc(C(C)(C)C)cc3)n2)c1C	TGFb SMAD3 inh inconclusive, DT40 TDP1 CPT inconclusive, DT40 TDP1 no CPT 18µM
COc1ccc(N2CCN(C(=O)c3ccc(N(C)S(=O)(=O)c4ccc(OC)cc4)cc3)CC2)cc1	IL-1B inflam inh inconclusive, TGFb SMAD3 inh inconclusive, DT40 TDP1 CPT inconclusive, DT40 TDP1 no CPT 16.4µM
Cc1cc(C)c2c(n1)sc1c(N3CCN(CCO)CC3)ncnc12	IL-1B inflam inh -77, DT40 TDP1 no CPT inconclusive
COc1ccc(C(=O)NCC2(c3ccccc3)CCCC2)c(OC)c1	DT40 TDP1 CPT 9.2µM, DT40 TDP1 no CPT 6.5µM
Cc1ccc(S(=O)(=O)N2CCN(C(=O)c3cccc(-n4cccc4)c3)CC2)cc1	DT40 TDP1 CPT 16.4µM, DT40 TDP1 no CPT inconclusive
CC1CCCCN1c1nnc(NC(=O)Nc2ccccc2F)s1 (stereo not drawn)	DT40 TDP1 CPT inconclusive, DT40 TDP1 no CPT 21µM (no result: IL-1B inflam inh, S-ASM inh)
COCCn1nnnc1C(c1ccccc1)N1CCN(c2ccccc2)CC1 (stereo not drawn)	IL-1B inflam inh inconclusive
Cc1ccc(CCN2CCN=C2Nc2ccccc2)cc1	DT40 TDP1 CPT inconclusive, DT40 TDP1 no CPT inconclusive
CCOc1ccc(NC(=O)CSc2nc(-c3cccs3)cc(C(F)(F)F)n2)c([N+](=O)[O-])c1	DT40 TDP1 no CPT inconclusive
CCCCCSc1nnc2c(n1)OC(CC)Nc1ccc(Br)cc1-2 (stereo not drawn)	DT40 TDP1 CPT inconclusive, DT40 TDP1 no CPT inconclusive (no result: IL-1B inflam inh, S-ASM inh)
CC(=O)C1=CCC(c2ccccc2)N(S(=O)(=O)c2cccc(C)c2)C1 (stereo not drawn)	TGFb SMAD3 inh inconclusive, DT40 TDP1 CPT 16µM, DT40 TDP1 no CPT 13µM (no result: S-ASM inh)
O=C(c1ccco1)n1nc(-c2ccccc2)nc1NCc1ccc(F)cc1	none (no result: IL-1B inflam inh, DT40 TDP1 CPT, DT40 TDP1 no CPT, S-ASM inh)
COc1ccc(N2CCN(C(=O)c3cn(Cc4ccccc4)nc3-c3cccnc3)CC2)cc1	none
COc1ccc2c(c1)OC[C@H]1[C@H]2N2C(=O)CN(Cc3ccc(F)cc3)C(=O)[C@@]2(C)[C@H]1c1ccccc1	DT40 TDP1 CPT inconclusive, DT40 TDP1 no CPT inconclusive
Brc1ccc(-c2ncc3ccccn23)cc1	none
CCOc1ccc(NC(=O)/C(C#N)=C\c2ccc(-c3ccc(Cl)cc3)o2)cc1	DT40 TDP1 CPT inconclusive, DT40 TDP1 no CPT 10µM (no result: IL-1B inflam inh, S-ASM inh)
O=C1/C(=C\c2cccc([N+](=O)[O-])c2O)SC(=S)N1Cc1ccccc1	TGFb SMAD3 inh 10µM, DT40 TDP1 CPT 18.4µM, DT40 TDP1 no CPT 9.2µM
CCOC(=O)c1sc(-c2ccc(Br)cc2)cc1N	DT40 TDP1 no CPT inconclusive
COc1ccc(-c2cn3nc(N4CCCC(C(=O)Nc5cccc(Cl)c5C)C4)sc3n2)cc1 (stereo not drawn)	DT40 TDP1 CPT inconclusive, DT40 TDP1 no CPT 20.6µM (no result: IL-1B inflam inh, S-ASM inh)
Cc1cccc(C(=O)N2CCC(=O)N([C@H](COCc3cccc(Cl)c3)Cc3ccccc3)CC2)c1	DT40 TDP1 CPT 23.1µM, DT40 TDP1 no CPT 18.4µM (no result: TGFb SMAD3 inh, HepG2 viability, S-ASM inh)
CCN(CC(=O)Nc1ccc(NC(C)=O)cc1)C(=O)c1cc([N+](=O)[O-])ccc1Sc1ccc(Cl)cc1	DT40 TDP1 CPT inconclusive, DT40 TDP1 no CPT inconclusive
